NPR1 antag = human Npr1 receptor antagonism | P16066 | HEK293 hNpr1 GloSensor cGMP, ANP-stimulated luminescence | Potency, µM (titrated, usually from 46.3 µM), for inactives: top-dose activity change, negative = inhibition, usual class: inhibitors | actives 1.6% (n = 76,000); calls by dose curve; further: nearly all actives have a fitted effect of over 60% in size
Target sequence (P16066 whole entry, looked up): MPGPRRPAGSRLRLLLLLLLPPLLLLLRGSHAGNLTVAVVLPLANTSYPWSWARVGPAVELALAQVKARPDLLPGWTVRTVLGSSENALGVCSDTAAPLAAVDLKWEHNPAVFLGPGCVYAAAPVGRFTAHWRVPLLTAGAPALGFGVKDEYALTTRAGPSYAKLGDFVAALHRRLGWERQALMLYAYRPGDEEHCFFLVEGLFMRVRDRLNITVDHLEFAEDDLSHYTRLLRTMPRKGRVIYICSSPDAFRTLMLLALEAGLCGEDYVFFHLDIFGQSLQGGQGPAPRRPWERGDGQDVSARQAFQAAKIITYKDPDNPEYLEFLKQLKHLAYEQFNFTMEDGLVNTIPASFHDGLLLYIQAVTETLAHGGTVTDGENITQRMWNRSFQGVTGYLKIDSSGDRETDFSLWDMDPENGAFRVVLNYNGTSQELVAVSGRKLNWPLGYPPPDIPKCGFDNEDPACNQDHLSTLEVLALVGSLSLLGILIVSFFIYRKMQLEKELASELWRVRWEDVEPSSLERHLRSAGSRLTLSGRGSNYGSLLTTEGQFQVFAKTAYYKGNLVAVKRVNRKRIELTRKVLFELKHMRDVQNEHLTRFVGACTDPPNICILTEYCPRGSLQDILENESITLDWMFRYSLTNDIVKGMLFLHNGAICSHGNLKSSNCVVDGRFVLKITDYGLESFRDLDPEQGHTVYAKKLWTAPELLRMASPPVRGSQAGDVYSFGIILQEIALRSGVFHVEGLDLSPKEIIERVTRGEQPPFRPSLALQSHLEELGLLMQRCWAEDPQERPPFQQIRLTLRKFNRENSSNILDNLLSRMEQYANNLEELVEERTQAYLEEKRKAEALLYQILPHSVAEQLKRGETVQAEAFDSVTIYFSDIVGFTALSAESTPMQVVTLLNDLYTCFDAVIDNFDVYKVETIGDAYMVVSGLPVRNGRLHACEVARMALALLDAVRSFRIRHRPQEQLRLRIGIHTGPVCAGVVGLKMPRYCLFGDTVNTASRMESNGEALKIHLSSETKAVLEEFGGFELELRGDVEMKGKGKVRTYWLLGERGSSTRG
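Compound pre-incubated 30 min at room temperature on GloSensor-loaded HEK293 cells stably carrying hNpr1 and the pGS-40F cGMP biosensor. Stimulation uses hNppA at 0.1 nM final; luminescence is taken at baseline and 20 min post-agonist.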
HEK cytotox = kills HEK 293 cells; HEK 293 viability, ATP luminescence (CellTiter-Glo), 48-72 h; Potency, µM (highest dose often 115 µM), inactives show at the top dose activity change, negative = cytotoxicity, usual class: inhibitors; actives 6.6% (n = 94,000); AID 1345083; further: nearly all actives have a fitted effect of over 60% in size
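qHTS cytotoxicity; HEK 293, 250 cells/well; compound pinned; 48 or 72 hr, 37 degree Celsius, 5% CO2, 95% humidity; CellTiter-Glo, 10 min RT; luminescence (ATP).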
NIH3T3 tox = NIH 3T3 cell cytotoxicity; Potency, µM (doses to about 96.7 µM), without a hit: at the top dose activity change, negative = cytotoxicity, actives largely listed as inhibitors; NIH 3T3 viability, CellTiter-Glo ATP luminescence, 48-72 h; actives 4.3% (n = 94,000); further: nearly all actives have a fitted effect of over 55% in size
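Luminescent ATP readout (CellTiter-Glo, 10 min RT) after 48 or 72 hr compound exposure of NIH 3T3 cells seeded at 400 cells/well in 1536-well format; quantitative HTS.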
FLuc inh = Photinus pyralis luciferase inhibition; AID 1347043; actives 2.5% (n = 76,000); purified P. pyralis luciferase, luminescence, biochemical; P08659; Potency, µM (series often up to 115 µM), most hits filed as inhibitors; further: nearly all actives have a fitted effect of over 65% in size
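Purified P. pyralis luciferase (10nM final) in 50mM Tris acetate pH 7.5, 10mM Mg acetate, 0.01% Tween-20, 0.05% BSA with 10uM D-luciferin and 10uM ATP. Compounds titrated qHTS. Luminescence imaged on CCD.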
Active calls of the source: *; i = inactive; ? = inconclusive; / = not tested or not shown; [ ] = dose if it differs, or a comment. Shown are actives, neighbours in structure and some others; about 11% of the full set was active somewhere. Unless noted, the call rests on the fitted dose curve; in most records, active means well fitted curve in the direction sought with a large enough effect; inconclusive means small, poorly fitted or top-dose-only effect, or another doubt; inactive means no such curve, though single readings can be large; an effect the other way counts as inactive or inconclusive. On the % scale 0 is the no-effect control and ±100 the full control effect; potency means the concentration at half of the fitted maximal effect.

SMILES	NPR1 antag	HEK cytotox	NIH3T3 tox	FLuc inh
O=C(Nc1ccccc1)N1Cc2[nH]cnc2C[C@H]1c1nc(-c2ccc3ccccc3c2)no1	0%	-3%	-10%	i
O=C(NCCc1ccc(Cl)cc1)c1nc2sccn2c1-c1ccncc1	/	?	-27%	/
O=C1CO[C@H]2CCN(Cc3ccccc3Cl)CC[C@@H]2N1CCc1cccnc1	-29%[70.6 µM]	?	100µM*	i
O=C(c1ccc(Oc2ccccc2)cc1)N1CCNc2cnc(Nc3cccc(C(F)(F)F)c3)nc2C1	?	22µM*	25µM*	i
Cc1nccc(N2CCC(COc3ccc4c(cnn4CC[S+](C)(=O)[O-])c3)CC2)n1	?	?	?	i
CCOc1cccc(CN2CC(Oc3ccc(-c4noc(COC)n4)cc3)C2)c1	?	?	?	i
O=C([C@H]1CCCN1C(=O)C1CC1)N1CCC(N2CCOC2=O)CC1	/	i	-2%	/
CCOC(=O)c1ccc(NC(=O)c2ccc3c(c2)N(CC)C2CCCCN2C3=O)cc1 (stereo not drawn)	-25%	35µM*	?	i
CCN1c2cc(C(=O)Nc3cc(F)cc(F)c3)ccc2C(=O)N2CCCCCC21 (stereo not drawn)	0%	?	?	i
COc1cccc(CN2Cc3nc(N(C)c4ccccc4)ccc3OCC2=O)c1	?	89µM*	?	?
Fc1ccc(-c2cc(CC3(NCc4ccco4)COC3)no2)cc1	-15%[70.6 µM]	89µM*	?	i
Cc1ccc(-c2cccc(CN3CCCC3C(=O)NC(C)C)c2)cc1Cl (stereo not drawn)	/	22µM*	22µM*	/
CC1CCCN1C(=O)c1cc(-c2cnn(C(C)C)c2)nc2cc(F)ccc12 (stereo not drawn)	-6%	-24%	?	?
COc1ccc(-c2noc([C@@H]3Cc4nc[nH]c4CN3C(=O)NC3CCCCC3)n2)cc1	-15%[70.6 µM]	-28%[172 µM]	?	?
CCN1c2cc(C(=O)Nc3ccc(F)c(F)c3)ccc2C(=O)N2CCCCC21 (stereo not drawn)	0%	40µM*	?	i
Cc1ccc(-n2c(C3CCN(C(=O)Cc4ccc(Cl)cc4)CC3)n[nH]c2=O)cc1	0%	-1%	45µM*	i
O=C(C1CC1)N1CCCN(c2ccc3nnc(-c4ccccc4)n3n2)CC1	/	i	-8%	/
CN1CCc2c([nH]c3ccccc23)C12CCN(C(=O)c1ccc(Cn3ccnc3)o1)CC2	1%	89µM*	-24%	i
COc1ccc(C(=O)NC2CCN(Cc3cccc(-c4ccccc4OC)c3)CC2)cc1	/	22µM*	?	/
CCOC(=O)c1ccc(NC(=O)N2Cc3[nH]cnc3C[C@H]2c2nc(C(C)C)no2)cc1	1%[70.6 µM]	?	100µM*	i
COc1cccc(CN2CC(Oc3ccccc3C(=O)NC3CC3)C2)c1	1%	?	-25%	i
CO[C@H]1CN(C2CCN(C(=O)CCC3CCCC3)CC2)[C@H]1c1ccncc1	/	?	-31%	/
CC1CCCN(C(=O)CN2CCCc3nc(-c4ccccc4)ncc3C2=O)C1 (stereo not drawn)	-14%	79µM*	-19%	i
CC1(C(=O)NCc2cccnc2)CCCc2cnc(NCc3ccccc3)nc21 (stereo not drawn)	6%[70.6 µM]	?	50µM*	i
COc1ccc(-c2ccnc(N[C@H]3CO[C@H]4[C@@H]3OC[C@@H]4NS(=O)(=O)c3ccc4ccccc4c3)n2)cc1	?	22µM*	?	i
c1cc(-c2cc(-c3cn[nH]c3)c3cncn3c2)cc(N2CCOCC2)c1	-23%[70.6 µM]	?	25µM*	i
Cc1nc(CN2CC3(CCN(C)C3)c3cc(C(=O)NCc4cccs4)ccc32)cs1 (stereo not drawn)	-5%[70.6 µM]	?	79µM*	i

Screening data from PubChem.
